Where “and” joins values, the source holds several entries; their conditions need not be identical. Identical values can stand only once. Calls of active or inactive are those of the source.
Assays:
[1] = anti-His antibody binders, primary screen, artefact control for SMM control protein annotation, biochemical, small-molecule microarray, 635 nm fluorescence (AID 1128); conditions: anti-His Alexa647 antibody binding, higher = more signal;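 also: score merges feature fluorescence with signal-to-noise for each printed compound spot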
[2] = tested on: Human papillomavirus type 1a E7 protein (residues 1-88); assay: HPV1a E7 small-molecule binders, primary screen, biochemical, small-molecule microarray, residues 1-88, 635 nm (AID 1129); conditions: small-molecule microarray binding, fluorescence 635 nm; higher = more signal
[3] = molecular target: Focal adhesion kinase 1 (Homo sapiens) (UniProt Q05397); assay: small-molecule microarray binders of FAK, primary screen, biochemical, 635/667 nm fluorescence, BSA, DTT (AID 1130); conditions: PTK2 binding, 635 nm fluorescence, higher = more signal;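 also: composite of spot emission at 667 nm and signal to noise over triplicate slides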
Sequence of Focal adhesion kinase 1 (Homo sapiens) (Q05397 whole entry, looked up): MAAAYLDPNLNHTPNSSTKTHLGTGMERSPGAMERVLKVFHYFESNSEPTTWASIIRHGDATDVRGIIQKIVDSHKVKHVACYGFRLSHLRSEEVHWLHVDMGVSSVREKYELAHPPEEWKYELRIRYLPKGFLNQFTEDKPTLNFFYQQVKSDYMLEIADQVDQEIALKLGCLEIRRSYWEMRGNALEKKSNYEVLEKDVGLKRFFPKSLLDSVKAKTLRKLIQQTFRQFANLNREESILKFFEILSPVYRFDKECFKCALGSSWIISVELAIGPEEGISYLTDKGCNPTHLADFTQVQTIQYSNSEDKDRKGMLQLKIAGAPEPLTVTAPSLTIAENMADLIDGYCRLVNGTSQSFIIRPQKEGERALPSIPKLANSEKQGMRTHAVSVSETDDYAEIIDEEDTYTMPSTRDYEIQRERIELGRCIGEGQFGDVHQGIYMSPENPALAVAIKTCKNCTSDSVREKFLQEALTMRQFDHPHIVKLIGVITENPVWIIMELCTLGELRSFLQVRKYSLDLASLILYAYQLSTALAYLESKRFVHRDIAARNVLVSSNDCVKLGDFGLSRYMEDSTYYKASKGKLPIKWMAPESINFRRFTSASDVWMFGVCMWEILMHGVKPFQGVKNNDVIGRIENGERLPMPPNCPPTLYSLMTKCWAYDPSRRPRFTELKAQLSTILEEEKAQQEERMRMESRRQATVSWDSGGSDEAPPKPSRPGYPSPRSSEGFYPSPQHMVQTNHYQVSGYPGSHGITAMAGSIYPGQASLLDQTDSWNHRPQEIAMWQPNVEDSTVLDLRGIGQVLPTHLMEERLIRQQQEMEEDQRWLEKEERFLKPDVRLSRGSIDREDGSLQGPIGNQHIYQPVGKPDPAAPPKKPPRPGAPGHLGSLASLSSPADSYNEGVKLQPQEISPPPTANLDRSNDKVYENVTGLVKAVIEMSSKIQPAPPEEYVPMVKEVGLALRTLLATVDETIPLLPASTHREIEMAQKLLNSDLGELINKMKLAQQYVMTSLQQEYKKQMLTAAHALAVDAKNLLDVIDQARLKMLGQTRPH

[4] = tested on: Fibrinogen (Alexa647-labelled); assay: fibrinogen binders on compound microarrays, profiling panel, artefact control for SMM control-protein annotation, biochemical, small-molecule microarray, 635/667 nm fluorescence (AID 1131); conditions: fibrinogen-A647 binding fluorescence, higher = more signal;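 also: z-score merges 667 nm fluorescence with per-spot signal-to-noise over triplicate slides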
[5] = molecular target: Follistatin (Homo sapiens) (UniProt P19883); assay: follistatin binders on small-molecule microarrays, primary screen, biochemical, small-molecule microarray, 635/667 nm fluorescence (AID 1132); conditions: FST binding, 635 nm fluorescence, higher = more signal
Sequence of Follistatin (Homo sapiens) (P19883 whole entry, looked up): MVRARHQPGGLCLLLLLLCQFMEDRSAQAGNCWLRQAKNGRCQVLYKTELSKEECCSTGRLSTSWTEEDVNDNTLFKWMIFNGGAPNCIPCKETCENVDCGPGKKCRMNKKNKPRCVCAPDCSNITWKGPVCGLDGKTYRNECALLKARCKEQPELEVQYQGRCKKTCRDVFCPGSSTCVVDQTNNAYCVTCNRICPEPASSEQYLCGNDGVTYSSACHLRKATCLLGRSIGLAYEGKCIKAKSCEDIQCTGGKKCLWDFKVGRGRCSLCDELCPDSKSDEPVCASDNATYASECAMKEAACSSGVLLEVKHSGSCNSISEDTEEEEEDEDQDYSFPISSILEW

[6] = molecular target: Fibroblast growth factor 2 (Homo sapiens) (UniProt P09038); assay: FGF2 binders on small-molecule microarrays, primary screen, biochemical, small-molecule microarray, 635/667 nm fluorescence (AID 1133); conditions: small-molecule microarray binding, FGF2, fluorescence 635/667; higher = more signal
Sequence of Fibroblast growth factor 2 (Homo sapiens) (P09038 whole entry, looked up): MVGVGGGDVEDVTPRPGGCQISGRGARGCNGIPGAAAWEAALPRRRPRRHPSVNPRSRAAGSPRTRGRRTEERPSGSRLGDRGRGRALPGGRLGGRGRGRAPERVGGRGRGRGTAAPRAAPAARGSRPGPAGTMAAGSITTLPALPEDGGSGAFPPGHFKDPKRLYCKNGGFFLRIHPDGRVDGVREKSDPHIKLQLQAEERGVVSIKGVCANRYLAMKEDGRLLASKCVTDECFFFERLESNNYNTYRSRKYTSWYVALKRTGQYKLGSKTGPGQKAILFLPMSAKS

[7] = mitochondrial membrane potential change in A549 cells, profiling panel, cell-based, JC-1 fluorescence, basal, 24 h, 100 nL (AID 1138); conditions: higher = more signal;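 also: A549 lung adenocarcinoma cells under basal conditions with no added stimulus; test concentration not given here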
Lefty1 = Lefty1 binders on small-molecule microarrays, primary screen, biochemical, small-molecule microarray, 635/667 nm fluorescence (AID 1139); conditions: small-molecule microarray binding, fluorescence 635/667; higher = more signal
[8] = tested on: wheat germ agglutinin (Triticum aestivum), Alexa647-labelled; assay: wheat germ agglutinin binders on compound microarrays, profiling panel, artefact control for SMM control-protein annotation, biochemical, small-molecule microarray, 635/667 nm fluorescence (AID 1140); conditions: WGA-A647 binding, 635 nm fluorescence, higher = more signal;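 also: score merges 667 nm feature emission with signal to noise over triplicate slides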
[9] = molecular target: Luciferin 4-monooxygenase (Photinus pyralis) (UniProt P08659); assay: firefly luciferase enzyme inhibitors, primary screen, biochemical, luminescence, purified enzyme, 2006 set (AID 1141); conditions: SteadyGlo luminescence, 30 min, higher = more signal, called active from +8 up or from −8 down;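 also: cell-free assay with purified firefly luciferase at 100 ng per well in PBS; test concentration not given here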
Sequence of Luciferin 4-monooxygenase (Photinus pyralis) (P08659 whole entry, looked up): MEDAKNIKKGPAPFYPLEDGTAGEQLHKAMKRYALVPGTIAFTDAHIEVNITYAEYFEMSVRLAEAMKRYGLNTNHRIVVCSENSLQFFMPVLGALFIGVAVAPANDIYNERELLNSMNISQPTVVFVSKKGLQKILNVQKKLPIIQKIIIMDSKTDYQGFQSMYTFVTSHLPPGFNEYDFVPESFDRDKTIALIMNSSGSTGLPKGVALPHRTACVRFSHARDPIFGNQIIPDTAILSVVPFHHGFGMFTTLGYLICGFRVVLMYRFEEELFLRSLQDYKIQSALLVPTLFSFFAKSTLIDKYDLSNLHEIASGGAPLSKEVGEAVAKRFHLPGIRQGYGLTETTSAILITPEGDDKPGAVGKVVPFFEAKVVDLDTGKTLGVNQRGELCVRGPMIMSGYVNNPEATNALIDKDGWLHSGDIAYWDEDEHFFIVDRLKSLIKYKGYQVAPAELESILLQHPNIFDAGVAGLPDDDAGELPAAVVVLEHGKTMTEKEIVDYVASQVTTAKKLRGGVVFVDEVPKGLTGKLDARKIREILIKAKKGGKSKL

CC(C)C(=O)N[C@@H]1CCCN1C(=O)C=Cc1ccccc1 gave a composite z-score [1] of 0.108, a composite z-score [2] of 0.746 and a composite z-score [3] of 0.746. The composite z-score [4] was 0.494, the composite z-score [5] was 0.541 and the composite z-score [6] was 0.565. The z-score [7] was 1.81, the composite z-score (Lefty1) was 0.813 and the composite z-score [8] was -0.0087. The z-score [9] was -0.489 (inactive).
With COC(=O)C1=C(C)N(Cc2ccccc2)C2=C3C(=O)N(C)C(=O)[C@@H]3[C@@](O)(C(=O)OC)C(=O)N2[C@@H]1c1ccccc1 the composite z-score [1] was 0.21 and -0.0385, the composite z-score [2] was 0.311 and 0.614 and the composite z-score [3] was 0.128 and 0.276. For the same compound, the composite z-score [4] was 0.269 and 0.335, the composite z-score [5] was 0.355 and 0.223 and the composite z-score [6] was 0.55 and 0.24. For the same compound, the z-score [7] was 0.286 and 0.239, the composite z-score (Lefty1) was -0.0227 and 0.627 and the composite z-score [8] was 0.129 and -0.0358. For the same compound, the z-score [9] was -0.598 (inactive) and -2.38 (inactive).
For C=CCN(C(=O)C1N(CCOCCO)C(=O)C2C(C(=O)O)C3C=CC21O3)C(C)(C)C (stereo not given), the composite z-score [1] was -0.673 and -0.976, the composite z-score [2] was -1.66 and -0.815 and the composite z-score [3] was -0.324 and -0.708. For the same compound, the composite z-score [4] was -4.25 and -0.473, the composite z-score [5] was -2.09 and -1.58 and the composite z-score [6] was -1.27 and -2.81. The z-score [7] was -0.147 and -0.774, the composite z-score (Lefty1) was -1.43 and -1.07 and the composite z-score [8] was -0.511 and -0.0854. For the same compound, the z-score [9] was -0.352 (inactive) and 0.274 (inactive).
For CC(CO)N1C(=O)[C@@H]2C3C(=O)OCCC=C[C@H]3OC23C=CCN(c2ccc(Cl)cc2)C(=O)[C@@H]13 (stereo not given in full), the composite z-score [1] was -1.31 and 1.36, the composite z-score [2] was -1.31 and -0.0543 and the composite z-score [3] was 1.69 and 0.156. For the same compound, the composite z-score [4] was -0.697 and 0.363, the composite z-score [5] was -1.49 and 0.33 and the composite z-score [6] was -1.73 and -0.68. For the same compound, the z-score [7] was 0.931 and 0.848, the composite z-score (Lefty1) was -1.49 and 0.213 and the composite z-score [8] was -0.0757 and 0.684. The z-score [9] was -0.593 (inactive) and -0.731 (inactive).
With COC(=O)[C@H](C)NC(=O)CCC1CC(OC(=O)NCCc2ccc(F)cc2)CC2(CCCC(COC(=O)NCCCN3CCCC3=O)O2)O1 (stereo not given in full) the composite z-score [1] was 0.944, the composite z-score [2] was 1.17 and the composite z-score [3] was 0.534. For the same compound, the composite z-score [4] was 0.872, the composite z-score [5] was 1.03 and the composite z-score [6] was 1.3. For the same compound, the z-score [7] was -0.498, the composite z-score (Lefty1) was 1.55 and the composite z-score [8] was 0.526. The z-score [9] was 0.824 (inactive).
In the case of C=C[C@H](C)[C@@H](O)c1ccc(OCCO)cc1, the composite z-score [1] is reported as -0.419 and 0.713, the composite z-score [2] is reported as -1.38 and -0.449 and the composite z-score [3] is reported as -0.996 and -0.139. For the same compound, the composite z-score [4] was -1.48 and 0.462, the composite z-score [5] was 0.42 and 0.345 and the composite z-score [6] was 0.036 and -0.488. For the same compound, the z-score [7] was -0.459 and 1.14, the composite z-score (Lefty1) was -0.931 and 0.134 and the composite z-score [8] was -0.449 and 0.106. For the same compound, the z-score [9] was -3.17 (inactive) and -4 (inactive).
With C=CCN(Cc1ccccc1)C(=O)C1N(c2c(Cl)cccc2CO)C(=O)C2C(C(=O)O)C3C=CC21O3 (stereo not given) the composite z-score [1] was -1.57 and -1.25, the composite z-score [2] was -2.28 and -0.762 and the composite z-score [3] was -1.12 and -0.942. For the same compound, the composite z-score [4] was -1.61 and -1.28, the composite z-score [5] was -2.48 and -2.78 and the composite z-score [6] was -1.21 and -1.62. The z-score [7] was 1.29 and -0.936, the composite z-score (Lefty1) was -3.16 and -3 and the composite z-score [8] was -1.9 and -1.22. For the same compound, the z-score [9] was -1.28 (inactive) and 1.17 (inactive).
With O=c1n(-c2ccccc2)c(=O)n2n1CC[C@@H]1C(=NOC[C@@H](O)COCc3ccco3)[C@H]3O[C@H]3[C@@H](O)[C@@H]12 the composite z-score [1] was 0.196 and 1.9, the composite z-score [2] was 0.0776 and -0.425 and the composite z-score [3] was 0.828 and -0.367. The composite z-score [4] was -0.309 and -0.105, the composite z-score [5] was 1.15 and 0.461 and the composite z-score [6] was 1.02 and 0.96. For the same compound, the z-score [7] was -0.642 and -0.729, the composite z-score (Lefty1) was 1.43 and 0.459 and the composite z-score [8] was -0.392 and 0.0106. The z-score [9] was 0.0662 (inactive) and -0.214 (inactive).
With C[C@@H]1CN2[C@@H](CC[C@@H](C)[C@@H]2c2ccc(Br)cc2)C(=O)O1 the composite z-score [1] was 0.513 and -0.557, the composite z-score [2] was -1.13 and 0.142 and the composite z-score [3] was -0.0732 and 0.591. For the same compound, the composite z-score [4] was -0.459 and -0.964, the composite z-score [5] was -0.138 and 0.0634 and the composite z-score [6] was 0.0798 and 0.44. For the same compound, the z-score [7] was 1.14 and 1.07, the composite z-score (Lefty1) was -0.0013 and 0.133 and the composite z-score [8] was -0.556 and 0.125. The z-score [9] was -0.678 (inactive) and -1.36 (inactive).
CO[C@@H]1COC(=O)CC=C[C@H](C)COC(=O)[C@H](C)NC(=O)CC=C[C@H]1C gave a composite z-score [1] of 0.401, a composite z-score [2] of -0.375 and a composite z-score [3] of -0.0308. The composite z-score [4] was -0.607, the composite z-score [5] was 1.11 and the composite z-score [6] was 1.72. It also gave a z-score [7] of 0.521, a composite z-score (Lefty1) of 1.03 and a composite z-score [8] of -0.587. For the same compound, the z-score [9] was -0.394 (inactive).
For C=CCN(C(=O)C1N(C(C)(C)CO)C(=O)C2C(C(=O)O)C3C=CC21O3)c1ccc(OC)cc1 (stereo not given), the composite z-score [1] was -2.21 and -2.2, the composite z-score [2] was -1.08 and -1.45 and the composite z-score [3] was -0.488 and -0.747. The composite z-score [4] was -1.1 and -1.88, the composite z-score [5] was -2.74 and -3.18 and the composite z-score [6] was -2.91 and -2.56. For the same compound, the z-score [7] was 0.869 and 0.79, the composite z-score (Lefty1) was -2.07 and -3.54 and the composite z-score [8] was -1.08 and -2.01. For the same compound, the z-score [9] was -2.06 (inactive) and -1.09 (inactive).
In the case of Cc1cc2c(nc1C)CCCN2CC(C)ON=C[C@@H](C)[C@H](OCc1ccccc1)C(C)C (stereo not given in full), the composite z-score [1] is reported as -0.265, the composite z-score [2] is reported as -1.26 and the composite z-score [3] is reported as 0.252. It also gave a composite z-score [4] of -0.709, a composite z-score [5] of 0.141 and a composite z-score [6] of -0.0657. The z-score [7] was -0.7, the composite z-score (Lefty1) was 0.254 and the composite z-score [8] was -0.911. For the same compound, the z-score [9] was 0.765 (inactive).
Work on CC(C)=NO[C@@H](C)c1cc(-c2c(C)cc(C)cc2C)no1 yielded a composite z-score [1] of 1.01, a composite z-score [2] of -0.705 and a composite z-score [3] of 0.0218. For the same compound, the composite z-score [4] was -0.268, the composite z-score [5] was 0.0215 and the composite z-score [6] was 0.0248. For the same compound, the z-score [7] was -0.114, the composite z-score (Lefty1) was 0.0782 and the composite z-score [8] was -0.418. For the same compound, the z-score [9] was 0.389 (inactive).
For COC(=O)[C@@]1(Cc2ccc(F)cc2)[C@H]2c3cc(C(=O)N4CCCC4)n(Cc4c(CO)[nH]cc(C)c4=O)c3C[C@H]2CN1C(=O)c1ccccc1, the composite z-score [1] was 2.37 and 2.39, the composite z-score [2] was 0.709 and 1.18 and the composite z-score [3] was 1.1 and 1.41. For the same compound, the composite z-score [4] was 1.01 and -0.216, the composite z-score [5] was 0.529 and 0.121 and the composite z-score [6] was -0.351 and -0.789. The z-score [7] was 0.395 and 0.404, the composite z-score (Lefty1) was -0.212 and -1.02 and the composite z-score [8] was 1.16 and 0.234. For the same compound, the z-score [9] was 2.01 (inactive) and 1.01 (inactive).
For CC(C)OC(=O)C=C1C[C@@H](c2cccc(C(F)(F)F)c2)O[C@@H](c2cccc(C(F)(F)F)c2)O1, the composite z-score [1] was 0.143 and 0.877, the composite z-score [2] was 1.17 and 0.699 and the composite z-score [3] was 0.805 and 0.224. For the same compound, the composite z-score [4] was 0.795 and 0.302, the composite z-score [5] was -0.618 and -1.57 and the composite z-score [6] was -0.496 and -0.841. The z-score [7] was 1.52 and 2.59, the composite z-score (Lefty1) was -0.392 and -0.925 and the composite z-score [8] was 0.627 and 0.443. For the same compound, the z-score [9] was -0.864 (inactive) and 0.747 (inactive).
With C=CCN(C(=O)C(c1cccs1)N(C(=O)/C=C\C(=O)O)C(C)(C)CO)c1ccc(OC)cc1 (stereo not given) the composite z-score [1] was -1.01 and -0.0442, the composite z-score [2] was -0.392 and -0.41 and the composite z-score [3] was -0.675 and 1.18. The composite z-score [4] was -0.809 and -1.04, the composite z-score [5] was -1.7 and -1.17 and the composite z-score [6] was -0.855 and -0.862. The z-score [7] was 1.11 and 1.74, the composite z-score (Lefty1) was -1.22 and -0.566 and the composite z-score [8] was -0.747 and -0.0298. For the same compound, the z-score [9] was -2.86 (inactive) and -5.74 (inactive).

Reference: PubChem BioAssay
